Our source for the AC50 and outcome values is PubChem BioAssay (EPA / NIEHS).

SMILES strings stand for the structures. The source made the active and inactive calls. How the source made its calls: active means hit-call score of the fitted dose curve at least 0.9, where 1 is the maximum; inactive means score below 0.9.

Read-out in one experiment: Intercellular Adhesion Molecule 1 (ICAM1), ICAM1 (gene 3383)
Nature of the experiment: LTEA_HepaRG_ICAM1: Life Technologies and Expression Analysis (LTEA) Assay for Intercellular Adhesion Molecule 1 (ICAM1) using HepaRG (AID 2283507). As to conditions: mRNA level, 48 h; actives raise or lower the signal. An outline of the steps:
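Readout is qRT-PCR mRNA level, normalized to three housekeeping genes and fitted bidirectionally against 0.5% DMSO vehicle. Human HepaRG cultures received compound for 48 h, top concentration 100 uM with half-log dilutions.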
Turning to `Fc1ccccc1[C@@H](F)COC1CCC(Nc2ncnc3[nH]ncc23)CC1` (some centres undefined), the AC50 is 50 µM (active).
On to `NC(=O)NO`, for which the outcome was inactive.
As to `C1=CCCC=CCCC=CCC1`, the outcome was inactive.
Consider `CC(O)CN(CCN(CC(C)O)CC(C)O)CC(C)O` (centres undefined), for which the result was inactive.
Take `Cn1c(=O)cc(Oc2ccc(F)cc2F)c2cnc(NCC(C)(C)O)nc21`: the compound was called inactive.
For the compound `CCCC(=O)OCC`, the result was inactive.
The same measure, in the same setting: under `C=CC(=C)CCC=C(C)C` stands “inactive”.
On to `O=C1CCC(N2C(=O)c3ccccc3C2=O)C(=O)N1` (centres undefined), for which the compound was classed as inactive.
As to `O=C(O)c1cc(N=Nc2ccc(S(=O)(=O)Nc3ccccn3)cc2)ccc1O`, the compound was classed as inactive.
Consider `CCCCCCCCCCCCCCCO`, for which the compound was called inactive.
In the case of `CC(=O)c1ccc2c(c1)[C@H](NC(=O)c1ccc(F)cc1)[C@@H](O)C(C)(C)O2`, the result was inactive.

Read-out in the next experiment: Insulin-like growth factor-binding protein 1 (IGFBP1), IGFBP1 (gene 3484)
Nature of the experiment: LTEA_HepaRG_IGFBP1: Life Technologies and Expression Analysis (LTEA) Assay for Insulin-like growth factor-binding protein 1 (IGFBP1) using HepaRG (AID 2283508). As to conditions: mRNA level, 48 h; actives raise or lower the signal. An outline of the steps: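 Thawed HepaRG cells are plated for 48 h, switched to serum-free induction medium, then dosed in duplicate for another 48 h (100 uM top, half-log steps). Lysates in RLT go to qRT-PCR, and gain or loss of signal is fitted relative to vehicle.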
For the compound `Cn1cnc([N+](=O)[O-])c1Sc1ncnc2nc[nH]c12`, the AC50 was 2.75 µM (active).
On to `COc1ccc2sc(C(=O)Nc3nnn[nH]3)c(OC(C)C)c2c1`, for which the AC50 is 23.6 µM (active).
With `CN(C)c1ccc(Cc2ccc(N(C)C)cc2)cc1`, the outcome was inactive.
For the compound `Nc1nc2ncc(CNc3ccc(C(=O)N[C@@H](CCC(=O)O)C(=O)O)cc3)nc2c(=O)[nH]1`, the result was inactive.
On the same count and under the same terms, to `CC(C)=CCC/C(C)=C\CO` belongs “inactive”; to `CCOCCOCCOCCO`, “inactive”.
Regarding `CC/C(=C\C(=N/O)C(N)=O)C(C)[N+](=O)[O-]` (centres undefined), the call was inactive.
The same measure, in the same setting: under `CCOC(=O)COc1ccc2c(c1)CC(NCC(O)c1cccc(Cl)c1)CC2` (centres undefined) stands “inactive”; under `CC(C)=CCC/C(C)=C/CO`, “inactive”; under `CC(C)(O)c1coc(S(=O)(=O)NC(=O)Nc2c3c(cc4c2CCC4)CCC3)c1`, “inactive”.
Consider `CC1=CC(=O)CC(C)(C)C1`, for which the compound was called inactive.
Turning to `CCCCCCc1ccc(O)cc1O`, the call was inactive.
The same measure, in the same setting: to `CC(C)CCO` belongs “inactive”; to `CC[C@H](C)C(=O)O[C@H]1C[C@@H](C)C=C2C=C[C@H](C)[C@H](CC[C@@H]3C[C@@H](O)CC(=O)O3)[C@H]21`, “inactive”; to `CC1(C)C(=O)N(Br)C(=O)N1Br`, “inactive”.
As for `CCCN(C1CCN(C(=O)C2CCNCC2)CC1)[C@@H]1CCc2ccc(OC)cc2C1`, the AC50 is 69.5 µM (active).
Take `CCOc1cccc(-n2cc(C(=O)N3CCN(c4cc(C(=O)O)c5ccccc5c4)CC3)nc2-c2ccc(C)cc2)c1`: the AC50 is 12.9 µM (active).
As to `Cc1ccc(O)cc1`, the compound was called inactive.
In the case of `CC[C@H]1OC(=O)[C@H](C)[C@@H](O[C@H]2C[C@@](C)(OC)[C@@H](O)[C@H](C)O2)[C@H](C)[C@@H](O[C@@H]2O[C@H](C)C[C@H](N(C)C)[C@H]2O)[C@](C)(O)C[C@@H](C)C(=O)[C@H](C)[C@@H](O)[C@]1(C)O`, the outcome was inactive.
Regarding `Fc1ccccc1[C@@H](F)COC1CCC(Nc2ncnc3[nH]ncc23)CC1` (some centres undefined), the AC50 is 63.8 µM (active).
`NC(=O)NO`: the outcome was inactive.
As to `C1=CCCC=CCCC=CCC1`, the result was inactive.
On the same count and under the same terms, to `CC(O)CN(CCN(CC(C)O)CC(C)O)CC(C)O` (centres undefined) belongs “inactive”.
For `Cn1c(=O)cc(Oc2ccc(F)cc2F)c2cnc(NCC(C)(C)O)nc21`, the outcome was inactive.
`CCCC(=O)OCC`: the result was inactive.
For the compound `C=CC(=C)CCC=C(C)C`, the outcome was inactive.
On the same count and under the same terms, to `O=C1CCC(N2C(=O)c3ccccc3C2=O)C(=O)N1` (centres undefined) belongs “inactive”.
`CCCCCCCCCCCCCCCO`: the compound was called inactive.
As to `CC(=O)c1ccc2c(c1)[C@H](NC(=O)c1ccc(F)cc1)[C@@H](O)C(C)(C)O2`, the outcome was inactive.

Read-out in a further experiment: Interleukin 6 (IL6), IL6 (gene 3569)
Nature of the experiment: LTEA_HepaRG_IL6: Life Technologies and Expression Analysis (LTEA) Assay for Interleukin 6 (IL6) using HepaRG (AID 2283509). As to conditions: mRNA level, 48 h; actives raise or lower the signal. Summed up:
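HepaRG, ~100,000 cells/well, 48 h pre-culture; serum-free induction medium; cmpd 8-pt half-log from 100 uM, 0.5% DMSO, duplicate, 48 h. Lysis in RLT, TaqMan qRT-PCR; gain or loss vs DMSO.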
In the case of `Cn1cnc([N+](=O)[O-])c1Sc1ncnc2nc[nH]c12`, the compound was classed as inactive.
With `COc1ccc2sc(C(=O)Nc3nnn[nH]3)c(OC(C)C)c2c1`, the outcome was inactive.
As for `CN(C)c1ccc(Cc2ccc(N(C)C)cc2)cc1`, the call was inactive.
As to `Nc1nc2ncc(CNc3ccc(C(=O)N[C@@H](CCC(=O)O)C(=O)O)cc3)nc2c(=O)[nH]1`, the outcome was inactive.
For the compound `CCOCCOCCOCCO`, the compound was called inactive.
Regarding `CC/C(=C\C(=N/O)C(N)=O)C(C)[N+](=O)[O-]` (centres undefined), the outcome was inactive.
On to `CCOC(=O)COc1ccc2c(c1)CC(NCC(O)c1cccc(Cl)c1)CC2` (centres undefined), for which the result was inactive.
As to `CC(C)=CCC/C(C)=C/CO`, the compound was called inactive.
In the case of `CC(C)(O)c1coc(S(=O)(=O)NC(=O)Nc2c3c(cc4c2CCC4)CCC3)c1`, the compound was classed as inactive.
On to `CC1=CC(=O)CC(C)(C)C1`, for which the compound was classed as inactive.
Consider `CCCCCCc1ccc(O)cc1O`, for which the call was inactive.
For `CC(C)CCO`, the call was inactive.
In the case of `CC[C@H](C)C(=O)O[C@H]1C[C@@H](C)C=C2C=C[C@H](C)[C@H](CC[C@@H]3C[C@@H](O)CC(=O)O3)[C@H]21`, the result was inactive.
For `CC1(C)C(=O)N(Br)C(=O)N1Br`, the compound was called inactive.
As to `CCCN(C1CCN(C(=O)C2CCNCC2)CC1)[C@@H]1CCc2ccc(OC)cc2C1`, the AC50 is 84.2 µM (active).
As for `CCOc1cccc(-n2cc(C(=O)N3CCN(c4cc(C(=O)O)c5ccccc5c4)CC3)nc2-c2ccc(C)cc2)c1`, the AC50 was 74.2 µM (active).
As for `Cc1ccc(O)cc1`, the call was inactive.
As to `CC[C@H]1OC(=O)[C@H](C)[C@@H](O[C@H]2C[C@@](C)(OC)[C@@H](O)[C@H](C)O2)[C@H](C)[C@@H](O[C@@H]2O[C@H](C)C[C@H](N(C)C)[C@H]2O)[C@](C)(O)C[C@@H](C)C(=O)[C@H](C)[C@@H](O)[C@]1(C)O`, the compound was called inactive.
`Fc1ccccc1[C@@H](F)COC1CCC(Nc2ncnc3[nH]ncc23)CC1` (some centres undefined): the AC50 was 73.7 µM (active).
In the case of `NC(=O)NO`, the call was inactive.
Take `C1=CCCC=CCCC=CCC1`: the call was inactive.
The same measure, in the same setting: to `CC(O)CN(CCN(CC(C)O)CC(C)O)CC(C)O` (centres undefined) belongs “inactive”.
Regarding `Cn1c(=O)cc(Oc2ccc(F)cc2F)c2cnc(NCC(C)(C)O)nc21`, the compound was called inactive.
Regarding `CCCC(=O)OCC`, the compound was classed as inactive.
On to `C=CC(=C)CCC=C(C)C`, for which the outcome was inactive.
Turning to `O=C1CCC(N2C(=O)c3ccccc3C2=O)C(=O)N1` (centres undefined), the result was inactive.
Turning to `O=C(O)c1cc(N=Nc2ccc(S(=O)(=O)Nc3ccccn3)cc2)ccc1O`, the outcome was inactive.
On the same count and under the same terms, under `CCCCCCCCCCCCCCCO` stands “inactive”; under `CC(=O)c1ccc2c(c1)[C@H](NC(=O)c1ccc(F)cc1)[C@@H](O)C(C)(C)O2`, “inactive”.
